Measured values as given in the supplement of paper PMC6555819.

Tested on: THRa homodimer (NR concentration 90 nM)
Test: PBM binding z-score (relative to random genomic background probes); higher = stronger binding; sequences stand for … in GC…GCGATTGACAGCGTAGAATGAAGG
Summary of the method: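 Binding z-scores were set against random background probes. The data came from custom Agilent 4×180K protein-binding microarrays carrying double-stranded probes with 34-nt variable regions, incubated 1 h with ligand-free nuclear receptor dimers. Partner-specific antibodies detected binding, and scanned fluorescence was regression-normalized.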

Row | Sequence | PBM binding z-score
1 | AGAACGAGGACACGCTGAGTTGATAGCAGAGTAG | 2.29
2 | AGAACGAGGGCAATGTGTTGATAGCACGGGTGGC | -0.000904
3 | ACTTACGGGTCAACGAGGTTATATCACGCGTATA | 1.45
4 | GCTCGAAGGACAAGGTCAGAGCTTTGTCCGTAGA | 0.93
5 | CCTACTGGGCCATCCGGTCATTGATATCAACGTT | 0.677
6 | TTTATTAGTTGATTAGGGCAACCGAAACAGCGGA | 0.89
7 | CCTTACGGGTCACGAGGGTATAGCACGACGAGCG | 0.0461
8 | CTCGAAAGGTCGGTTGAGATGAGTATACGGATAA | -0.23
9 | GTTATTAGTTGAAAGGGCAACCGAATGATTCTCG | 0.669
10 | ATCTCTAGGTAAGACGCAGTTCAGTGAAGAACGC | -0.325
11 | TCACATAGGTAAACAGGTGAAAGTCCGTAAGTTA | 0.454
12 | ATGGAAAGGTCGACGAGGTGAGTATACACCGTTT | 0.967
13 | CTACCAAGGTGATCAAGGTCGTTGATTACTATTC | 1.55
14 | ATCGAAAGGTCGTGAGGTGAGAATACAGAAAGGC | 1.44
15 | CCTAGTTGGTCAAGGTTACACACGCTATAGGTAC | 1.78
16 | TCTAGTTGGTCACTGAGGTCACACACGACGGGTA | 5.09
17 | AGAACGGGGGCACGCTGAGTTGATAGCAGAGTAG | 0.833
